Measurements from PubChem BioAssay.
Calls of active or inactive are those of the source.

Legend:
[1] = E. coli DRC41 culture turbidity changes, primary screen, E. coli filamentation inducer project, strain DRC41, OD650, 48 h (AID 1152);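 further: E. coli MC1000 strain DRC41 lacking acrAB efflux pump and sulA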; conditions: E. coli DRC41 (acrAB sulA), higher = more signal, called active from +8 up or from −8 down
[2] = small-molecule binders of probe aLefty1, primary screen, biochemical, small-molecule microarray, 635/667 nm fluorescence (AID 1153); conditions: higher = more signal;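 further: score merges spot fluorescence with signal-to-noise ratio from the scanned slide images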
[3] = PSAC antagonists in infected red cells, primary screen, cell-based, P. falciparum Indochina, OD700, 1 h (AID 1154); conditions: P. falciparum Indochina infected RBC osmotic lysis, higher = more signal, called active from +8 up or from −8 down
[4] = PSAC antagonists in infected red cells, primary screen, cell-based, P. falciparum Indochina, OD700, 2 h (AID 1155);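 further: lysis reports solute entry through the parasite surface anion channel PSAC; channel blockers reduce lysis of infected cells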; conditions: P. falciparum Indochina infected erythrocytes, osmotic lysis OD700; higher = more signal, called active from +8 up or from −8 down
[5] = osmotic lysis modulators in infected erythrocytes, primary screen, PSAC antagonist project, cell-based, P. falciparum Indochina, OD700, 3 h (AID 1156); conditions: higher = more signal, called active from +8 up or from −8 down
[6] = PSAC antagonists in infected red cells, primary screen, cell-based, P. falciparum Indochina, OD700, 18 h (AID 1157); conditions: P. falciparum Indochina infected erythrocytes, osmotic lysis OD700, 18 h; higher = more signal, called active from +8 up or from −8 down
[7] = modulators of S6 phosphorylation in cells, primary screen, cell-based, A549, cytoblot, luminescence, serum-stimulated (AID 1158); conditions: A549 phospho-S6 cytoblot, 5 h, higher = more signal;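 further: serum-stimulated A549 lung adenocarcinoma cells; signal is phosphorylated S6 detected by cytoblot immunostaining with HRP secondary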
[8] = biological target: NADPH oxidase 2 (Homo sapiens) (UniProt P04839); experiment: NOX2-dependent H2O2 signal modulators, primary screen, NOX inhibitor project, cell-based, HEK293-NOX2, PMA-stimulated, Amplex Red fluorescence (AID 1159); conditions: 45 min, higher = more signal, called active from +8 up or from −8 down; further: test concentration not given here
[9] = biological target: NADPH oxidase 4 (Homo sapiens) (UniProt Q9NPH5); experiment: NOX4-dependent H2O2 signal modulators, primary screen, NOX inhibitor project, cell-based, HEK293-NOX4, tetracycline-induced, Amplex Red fluorescence (AID 1160); conditions: 45 min, higher = more signal, called active from +8 up or from −8 down
[10] = biological target: NADPH oxidase 5 (Homo sapiens) (UniProt Q96PH1); experiment: NOX5-dependent H2O2 signal modulators, primary screen, NOX inhibitor project, cell-based, HEK293-NOX5, Amplex Red fluorescence (AID 1161); conditions: HEK293-NOX5, ionomycin, 45 min, higher = more signal
[11] = A549 cell viability effects, profiling panel, calcein-AM fluorescence, 48 h, basal (AID 1162); conditions: higher = more signal; further: test concentration not given here
[12] = adipocyte viability effects, profiling panel, cell-based, 3T3-L1 adipocytes, calcein-AM fluorescence, 48 h, basal (AID 1163); conditions: 3T3-L1 adipocytes viability, higher = more signal; further: test concentration not given here
[13] = HepG2 cell viability effects, profiling panel, calcein-AM fluorescence, 48 h, basal (AID 1164); conditions: higher = more signal; further: test concentration not given here
[14] = MM1S cell viability effects, profiling panel, calcein-AM fluorescence, 48 h, basal (AID 1165); conditions: higher = more signal;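 further: viability of MM1S multiple myeloma cells under basal unstimulated conditions; test concentration not given here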
[15] = basal RPMI8226 viability, no added stimulus, profiling panel, cell-based, calcein-AM fluorescence, 48 h, PK04 Diversity Set (AID 1166); conditions: RPMI8226 myeloma viability, higher = more signal;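 further: cells grown under basal conditions without added stimulus; test concentration not given here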
[16] = basal HepG2 mitochondrial membrane potential changes, profiling panel, cell-based, JC-1 fluorescence, 24 h, 100 nL compound (AID 1167); conditions: higher = more signal; further: test concentration not given here
[17] = basal 3T3-L1 adipocyte mitochondrial potential changes, profiling panel, cell-based, JC-1 fluorescence, 3T3-L1 adipocytes, 24 h, 100 nL compound (AID 1168); conditions: JC-1 mitochondrial fluorescence, higher = more signal, called active from +8 up or from −8 down; further: test concentration not given here
[18] = basal RPMI8226 mitochondrial membrane potential changes, profiling panel, cell-based, JC-1 fluorescence, 24 h, 100 nL compound (AID 1169); conditions: RPMI8226 myeloma, JC-1 mitochondrial potential fluorescence, higher = more signal; further: test concentration not given here
[19] = basal MM1S mitochondrial membrane potential changes, profiling panel, cell-based, JC-1 fluorescence, 24 h, 100 nL compound (AID 1170); conditions: higher = more signal; further: test concentration not given here
[20] = A549 lung cancer cell viability effects, profiling panel, resazurin fluorescence, 24 h, PK04 Diversity Set (AID 1171); conditions: higher = more signal, called active from +8 up or from −8 down; further: test concentration not given here

Sequence of NADPH oxidase 2 (Homo sapiens) (P04839 whole entry, looked up): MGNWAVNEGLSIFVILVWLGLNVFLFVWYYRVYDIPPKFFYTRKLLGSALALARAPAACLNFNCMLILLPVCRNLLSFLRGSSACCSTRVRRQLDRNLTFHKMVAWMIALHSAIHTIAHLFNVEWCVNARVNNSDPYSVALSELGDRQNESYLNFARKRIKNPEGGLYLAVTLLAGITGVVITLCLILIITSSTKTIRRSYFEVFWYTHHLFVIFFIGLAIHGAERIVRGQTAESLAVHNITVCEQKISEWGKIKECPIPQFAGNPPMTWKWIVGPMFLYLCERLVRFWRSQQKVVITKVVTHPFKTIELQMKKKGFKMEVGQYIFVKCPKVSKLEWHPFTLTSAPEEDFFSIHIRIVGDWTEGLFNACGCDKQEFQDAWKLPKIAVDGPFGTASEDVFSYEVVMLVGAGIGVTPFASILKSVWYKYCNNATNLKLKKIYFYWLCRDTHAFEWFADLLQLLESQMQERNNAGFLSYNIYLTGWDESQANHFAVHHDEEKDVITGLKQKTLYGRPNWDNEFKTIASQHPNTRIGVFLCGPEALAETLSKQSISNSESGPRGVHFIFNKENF
Sequence of NADPH oxidase 4 (Homo sapiens) (Q9NPH5 whole entry, looked up): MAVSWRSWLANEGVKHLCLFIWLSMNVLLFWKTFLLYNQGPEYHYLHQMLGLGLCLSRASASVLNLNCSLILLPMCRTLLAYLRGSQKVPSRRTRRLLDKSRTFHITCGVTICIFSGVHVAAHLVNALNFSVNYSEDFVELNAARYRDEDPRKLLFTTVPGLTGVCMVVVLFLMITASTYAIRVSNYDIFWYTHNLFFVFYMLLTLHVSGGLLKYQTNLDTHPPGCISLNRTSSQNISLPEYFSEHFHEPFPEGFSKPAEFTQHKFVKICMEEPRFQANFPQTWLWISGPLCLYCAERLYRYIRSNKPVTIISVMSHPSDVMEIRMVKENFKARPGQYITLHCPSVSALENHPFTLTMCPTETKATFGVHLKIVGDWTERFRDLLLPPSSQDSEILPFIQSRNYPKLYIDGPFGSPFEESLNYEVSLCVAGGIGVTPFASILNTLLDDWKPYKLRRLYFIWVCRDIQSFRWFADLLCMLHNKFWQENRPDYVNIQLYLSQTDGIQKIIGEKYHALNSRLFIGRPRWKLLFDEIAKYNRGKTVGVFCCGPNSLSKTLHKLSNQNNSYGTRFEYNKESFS
Sequence of NADPH oxidase 5 (Homo sapiens) (Q96PH1 whole entry, looked up): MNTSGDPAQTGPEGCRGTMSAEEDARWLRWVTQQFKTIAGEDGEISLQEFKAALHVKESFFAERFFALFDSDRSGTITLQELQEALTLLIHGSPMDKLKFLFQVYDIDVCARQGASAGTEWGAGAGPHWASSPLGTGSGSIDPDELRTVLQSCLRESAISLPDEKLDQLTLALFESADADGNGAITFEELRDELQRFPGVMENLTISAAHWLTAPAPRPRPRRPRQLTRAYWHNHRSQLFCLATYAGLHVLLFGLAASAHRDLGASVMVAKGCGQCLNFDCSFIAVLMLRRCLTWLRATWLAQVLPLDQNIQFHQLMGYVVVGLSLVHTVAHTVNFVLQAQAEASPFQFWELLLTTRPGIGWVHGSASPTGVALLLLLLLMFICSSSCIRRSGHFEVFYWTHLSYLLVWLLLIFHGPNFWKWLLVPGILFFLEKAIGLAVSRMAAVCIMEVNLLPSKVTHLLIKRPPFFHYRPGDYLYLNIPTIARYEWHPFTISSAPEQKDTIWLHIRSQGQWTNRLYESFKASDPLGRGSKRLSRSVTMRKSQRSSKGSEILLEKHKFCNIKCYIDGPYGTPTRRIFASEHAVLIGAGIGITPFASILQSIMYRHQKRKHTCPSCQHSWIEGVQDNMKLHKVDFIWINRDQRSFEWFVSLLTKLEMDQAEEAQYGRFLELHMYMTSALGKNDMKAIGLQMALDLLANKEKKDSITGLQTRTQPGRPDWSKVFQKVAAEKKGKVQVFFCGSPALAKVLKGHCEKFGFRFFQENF

Row | SMILES | z-score [1] | composite z-score [2] | z-score [3] | z-score [4] | z-score [5] | z-score [6] | z-score [7] | z-score [8] | z-score [9] | z-score [10] | z-score [11] | z-score [12] | z-score [13] | z-score [14] | z-score [15] | z-score [16] | z-score [17] | z-score [18] | z-score [19] | z-score [20]
1 | O=C1O[C@H](c2ccccc2)[C@H](c2ccccc2)N2[C@H]1[C@@H](C(=O)N1CCCCCCC1)[C@]1(C(=O)Nc3ccc(C#CCCO)cc31)[C@H]2c1ccc(O)cc1 | 1.48 (inactive) | 3.06 | 1.01 (inactive) | -0.0898 (inactive) | 0.0261 (inactive) | 0.295 (inactive) | 0.0374 | 1.28 (inactive) | 0.892 (inactive) | 1.38 | 1.53 | 0.0496 | 1.22 | -0.149 | 0.0392 | 0.638 | 0.547 (inactive) | -0.146 | -0.979 | 0.798 (inactive)
2 | [N-]=[N+]=NCc1ccccc1C[C@]1(C(=O)N2CCCCC2)COC(c2ccc(OCCCO)cc2)=N1 | 2.89 (inactive) | -0.543 | 29.2 (active) | 19.5 (active) | 4.13 (inactive) | 2.11 (inactive) | -0.305 | -1.66 (inactive) | 0.0299 (inactive) | -1.38 | 0.139 | -0.288 | -0.689 | -3.54 | -4.52 | -0.792 | 0.607 (inactive) | -1.22 | -1.98 | 0.898 (inactive)
3 | CCCCC(=C=CC[C@@H](O)c1ccccc1OCCO)C[C@@H](O)c1ccccn1 | 0.142 (inactive) | -0.0192 | 11.3 (active) | 1.51 (inactive) | 1.02 (inactive) | 0.894 (inactive) | -0.261 | 1.32 (inactive) | -0.281 (inactive) | -1.41 | -0.158 | -0.48 | 0.242 | -0.35 | -0.84 | -0.16 | 0.341 (inactive) | 0.495 | -0.179 | 0.756 (inactive)
4 | CN1C2C=C(c3ccc(CO)cc3)C(C3C(=O)N(C(N)=O)C(=O)C32)C1C1CC1 (stereo not given) | 0.149 (inactive) | -0.104 | 0.944 (inactive) | 0.411 (inactive) | -0.103 (inactive) | 0.0864 (inactive) | -0.0656 | -1.57 (inactive) | -1.29 (inactive) | -0.739 | -0.497 | 0.0457 | -0.157 | 0.341 | -0.773 | -0.391 | -0.242 (inactive) | -0.482 | 0.326 | 0.182 (inactive)
5 | O=C(CS)NCCCCCCNC(=O)[C@H]1C[C@H]2C(=O)NCC(=O)N2[C@H]1c1cccc(OCCO)c1 | 0.838 (inactive) | 0.0797 | 2.16 (inactive) | -0.151 (inactive) | -1.92 (inactive) | -1.36 (inactive) | 0.21 | 2.14 (inactive) | 1.22 (inactive) | 0.769 | -0.109 | 1.18 | -0.232 | -0.436 | -1.09 | -0.407 | 0.225 (inactive) | 0.211 | -0.497 | -0.15 (inactive)
6 | COC(=O)[C@@]1(Cc2ccc(F)cc2)[C@H]2c3cc(C(=O)N(C)C)n(Cc4cccc5ccccc45)c3C[C@H]2CN1C(=O)c1ccccc1 | -1.92 (inactive) | 0.0568 | 8.44 (active) | 1.29 (inactive) | 1.07 (inactive) | 1.28 (inactive) | -0.779 | 0.105 (inactive) | -3.8 (inactive) | 0.592 | -0.994 | -0.296 | 0.156 | -0.0591 | -0.489 | -0.0443 | -2.25 (inactive) | -0.207 | -0.774 | 0.0731 (inactive)
7 | COCCCNC(=O)[C@]1(Cc2ccccc2N=[N+]=[N-])N=C(c2ccc(OCCCO)cc2)O[C@@H]1c1ccccc1 | -0.112 (inactive) | 0.749 | 28.8 (active) | 22.5 (active) | 2.38 (inactive) | 3.2 (inactive) | 0.008 | -2.28 (inactive) | 0.471 (inactive) | 0.124 | -0.751 | 0.16 | -0.757 | -3.22 | -3.9 | 2.34 | 1.84 (inactive) | -1.27 | -0.774 | 0.345 (inactive)
8 | C=CC[C@]1(C(=O)NCC(O)CO)N=C(c2ccc(OCCCO)cc2)O[C@H]1c1ccccc1CN=[N+]=[N-] (stereo not given in full) | 0.0715 (inactive) | 0.104 | 15.7 (active) | 1.44 (inactive) | 4.83 (inactive) | 0.839 (inactive) | -0.99 | 0.871 (inactive) | 0.0808 (inactive) | -0.704 | 0.444 | -0.0459 | 1.31 | -0.22 | -0.365 | 1.28 | -0.451 (inactive) | -0.427 | -0.825 | -0.389 (inactive)
9 | COc1ccc([Si](C)(C)[C@H]2[C@H](CCO)O[C@@]3(C(=O)N(Cc4ccccc4)c4ccc(NC(=O)[C@H](C)O)cc43)[C@@H]2C)cc1 | -0.0149 (inactive) | 0.013 | 10.8 (active) | 2.73 (inactive) | 0.0811 (inactive) | 1.43 (inactive) | 0.0757 | -0.699 (inactive) | 0.488 (inactive) | 1.66 | -1.88 | -1.49 | -4.52 | -2.62 | -4.31 | -2.86 | 0.364 (inactive) | -0.961 | -2.39 | -3.18 (inactive)
